Bioassay records deposited in PubChem by National Center for Advancing Translational Sciences (NCATS).
Only some compounds are listed: those with a hit (about 6.1% of all), similar ones and a draw of the others.
VP16 counter: counter-screen for ROR gamma inhibitors: Gal4-VP16 reporter. actives 3.5% (n = 310,000). Potency, µM (titrated, usually from 53.6 µM), without a hit: top-dose activity, negative = inhibition, usual class: inhibitors. Drosophila S2 Gal4-VP16 UAS-luciferase, luminescence, 20 h;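 also: Gal4-VP16 expression switched on by copper sulfate through the metallothionein promoter; % is scaled to controls: 0 for no effect and ±100 for the full control effect; nearly all actives have a fitted effect of over 50% in size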
ATXN2 expr inh: ATXN2 expression inhibition; HEK-293 ATXN2-luciferase reporter, luminescence, 24 h; Potency, µM (doses to about 57 µM), inactives show at the highest dose activity change, negative = inhibition, actives largely listed as inhibitors; actives 0.72% (n = 360,000); AID 1745845; also: % is scaled to controls: 0 for no effect and ±100 for the full control effect; nearly all actives have a fitted effect of over 55% in size
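ATXN2-luciferase reporter cells (luciferase flanked by upstream and downstream ATXN2 gene portions) were treated 24 h at 37 °C with compounds at up to 57 uM. SteadyGlo luminescence gave expression; GF-AFC fluorescence gave viability.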
RORgamma inh: ROR gamma (mouse) transcription inhibition; Drosophila S2 Gal4-RORgamma UAS-luciferase reporter, 20 h; actives 5.4% (n = 310,000); P51450; Potency, µM (titrated, usually from 53.6 µM), inactives show at the highest dose activity change, negative = inhibition, hits mostly inhibitors; also: % is scaled to controls: 0 for no effect and ±100 for the full control effect; nearly all actives have a fitted effect of over 60% in size
Target sequence (P51450 whole entry, looked up, the tested form may be a part): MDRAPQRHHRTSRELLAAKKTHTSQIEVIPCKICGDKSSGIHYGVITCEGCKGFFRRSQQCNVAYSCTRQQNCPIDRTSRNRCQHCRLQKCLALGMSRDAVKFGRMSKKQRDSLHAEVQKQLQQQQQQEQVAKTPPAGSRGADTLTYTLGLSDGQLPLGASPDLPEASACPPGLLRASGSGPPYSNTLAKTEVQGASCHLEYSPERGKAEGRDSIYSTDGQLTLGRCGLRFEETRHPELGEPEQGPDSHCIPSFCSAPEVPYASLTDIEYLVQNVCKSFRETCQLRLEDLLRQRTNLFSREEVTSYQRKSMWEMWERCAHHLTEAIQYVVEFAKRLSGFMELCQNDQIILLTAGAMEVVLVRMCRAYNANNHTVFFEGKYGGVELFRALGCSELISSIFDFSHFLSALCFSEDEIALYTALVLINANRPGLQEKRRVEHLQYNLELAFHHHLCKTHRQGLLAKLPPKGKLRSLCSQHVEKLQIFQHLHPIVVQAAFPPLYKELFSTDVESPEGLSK
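Using a luciferase readout, inhibitors were identified by reduced reporter activity in Drosophila cells coexpressing a copper-inducible Gal4–ROR gamma fusion and UAS-driven Photinus luciferase, incubated 20 hr after 700 uM copper sulfate.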
HepG2 tox: HepG2 cytotoxicity, counter-screen for TGF-b inhibitors | HepG2 CAGA-GFP viability, ATP luminescence, 18 h | Potency, µM (highest dose often 46.1 µM), for the others: at the highest dose activity change, negative = cytotoxicity, most hits filed as cytotoxic | actives 0.76% (n = 410,000)
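CellTiter-Glo luminescence gave cytotoxicity after 18 hours at 37 degrees C. The cells were HepG2 CAGA-GFP in 1% FBS DMEM, stimulated with 500 pg/mL TGF-beta after compound addition. %Activity was normalised to no-cell wells (complete cell-killing) and DMSO (no toxicity), and curves were fitted and classified.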
TGFb SMAD3 inh: inhibitors of TGF-b signaling; HepG2 CAGA-GFP TGF-b/SMAD3 reporter, GFP fluorescence, 18 h; TGF-beta stimulated, 500 pg/mL final; Potency, µM (doses to about 46.1 µM), for inactives: at the top dose activity, negative = inhibition, most hits filed as inhibitors; actives 1.2% (n = 410,000); AID 588855; also: % is scaled to controls: 0 for no effect and ±100 for the full control effect; nearly all actives have a fitted effect of over 65% in size
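Smad-responsive CAGA-GFP expression was quantified in HEPG2 cells exposed to compounds and 500 pg/mL final TGF-beta for 18 h at 37 degrees C; unstimulated wells defined full inhibition.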
ATXN viability: viability counter-screen for ATXN expression inhibitors | S2 cells (HEK-293 line with an ATXN2-luciferase reporter) viability, CellTiter-Fluor protease fluorescence, 24 h | Potency, µM (doses to about 56.7 µM), actives largely listed as cytotoxic | actives 0.49% (n = 400,000) | AID 651635; also: nearly all actives have a fitted effect of over 40% in size
Starred values were filed as active, the others as inactive; i = inactive; u = inconclusive; x = no result given; [ ] = remark or other dose. Calls follow the shape of the dose curve; as a rule, active = well fitted curve in the direction sought with a large enough effect; inconclusive = small, poorly fitted or top-dose-only effect, or another doubt; inactive = no such curve, though single readings can be large; an effect the other way counts as inactive or inconclusive. Potency is read from the fitted curve at half-maximal effect.

SMILES	VP16 counter	ATXN2 expr inh	RORgamma inh	HepG2 tox	TGFb SMAD3 inh	ATXN viability
COC(C(C)/C=C/CC(=O)OCCCc1ccccc1)C1CCCCC1 (stereo not given)	-6%[10 µM]	x	-5%[10 µM]	x	x	x
O=C(NCc1ccccn1)C1CN(S(=O)(=O)c2ccccc2)CCN1S(=O)(=O)c1ccccc1 (stereo not given)	-7%	-23%	11µM*	1%	1%	i
COc1cc2c(c(OC)c1OC)-c1ccc(OC)c(=O)cc1[C@@H](NC=O)CC2	-3%	x	-31%	x	x	x
COCC(=O)Nc1sc2c(c1C(=O)OC)CCCC2	-13%	11%	36%	-1%	9%	i
C=C(CC[C@@H](C)[C@H]1CCC2[C@]1(C)CC[C@]13C[C@@]14CCC(OC(=O)/C=C/c1ccc(O)c(OC)c1)C(C)(C)[C@@H]4CC[C@@]23C)C(C)C (stereo not given in full)	-7%	x	-26%	x	x	x
Cc1[nH]c2ccccc2c1C(=O)/C=C\c1ccccc1Cl	-3%	30%	13µM*	-3%	-13%	u
Cc1cc(N/N=C/c2c(O)ccc3ccccc23)nc(-c2ccccc2O)n1	4µM*	u	7.1µM*	-20%	0%	i
CCCn1c(NCc2ccccn2)nc2ccccc21	-61%	9%	14µM*	-16%	-10%	i
COC(=O)C1=C(C)NC(=S)NC1c1ccc(OC(=O)c2ccco2)cc1 (stereo not given)	-1%	-11%	-27%	5%	33%	i
C/C(=N\NC(=O)c1cccc2ccccc12)c1ccccn1	x	u	x	-11%	3.2µM*	3.5µM*
COc1cc(OC)c(-c2cc(C(=O)NCc3ccc(F)cc3)c3c(-c4ccccc4)[nH]nc3n2)cc1OC	x	u	x	11µM*	u	x
COC(=O)c1ccccc1S(=O)(=O)NNC(=O)Nc1ccccc1	u	u	11µM*	7%	1%	i
CC(=O)O[C@@H]1C[C@H]2C(C)(C)C(=O)C=C[C@]2(C)[C@H]2CC[C@@]3(C)[C@H](c4ccoc4)OC(=O)[C@H]4O[C@]43[C@@]21C	-11%	u	u	0%	u	x
CC1(C)CC(=O)C2=C(C1)NC(Nc1nc3ccccc3o1)=NC2c1cccnc1 (stereo not given)	x	x	x	4%	-4%	x
O=C(Nc1nnc(COc2ccc(Cl)cc2)s1)c1ccc([N+](=O)[O-])cc1	-7%	-26%	6%	8%	2%	u
COc1ccccc1Cc1c(-c2cccc(Cl)c2)nc2ccc(C)cn12	x	0%	x	-45%	13µM*	x
O=C(CSc1nc2c([nH]c3ccccc32)c(=O)n1-c1ccc(Cl)cc1)NC1CCCCC1	x	15%	x	-7%	0%	u
CCOc1ccccc1NC(=O)CN1C(=O)CC(c2ccc(OC)c(OC)c2)Sc2ccccc21 (stereo not given)	x	u	x	-23%	-3%	u
CCOc1ccc(OCc2ccc(C(=O)N/N=C(\C)c3ccccn3)cc2)cc1	5%	2.8µM*	0.11µM*	-4%	-23%	u
Fc1ccccc1/C=N/n1c(C2CCCCC2)n[nH]c1=S	u	9%	11µM*	-35%	u	i
COc1ccc(OC)c2c1sc(=NC(=O)C(C)C)n2C	20µM*	-34%	0%	-9%	6%	i
CCCCC(=O)Nc1ccc(C(=O)NNC(=S)NC(=O)c2cccs2)cc1	8.9µM*	u	7.9µM*	-1%	u	i
O=C(CC1Sc2ccc(C(F)(F)F)cc2NC1=O)Nc1ccc(Cl)c(C(F)(F)F)c1 (stereo not given)	x	u	x	-97%	14µM*	i
COc1ccc(N2CC(C(=O)N/N=C/c3c[nH]c4ccccc34)CC2=O)cc1 (stereo not given)	7%	-6%	-2%	4%	-16%	i
COc1cc(OC)c(NC(=O)Cn2cnc3c(nc4n3CCCCC4)c2=O)cc1Cl	x	6%	x	-4%	-6%	i
SMILES	VP16 counter	ATXN2 expr inh	RORgamma inh	HepG2 tox	TGFb SMAD3 inh	ATXN viability
O=C(CNC(=S)NC(=O)c1cccs1)c1ccccc1	u	24%	8.9µM*	-32%	-4%	i
Cc1cccc2c1-c1sc(C(=O)N3CCCCC3)cc1CO2	u	42%	10µM*	0%	-4%	i
CCOC(=O)C1CCCN(C(=O)c2cnn(-c3ncc4c(n3)-c3ccccc3CCC4)c2C2CC2)C1 (stereo not given)	x	x	x	x	x	i
CCN(CC)S(=O)(=O)c1cccc(-c2n[nH]c(=S)n2/N=C/c2ccc(OC)cc2)c1	-10%	1%	u	1%	37%	i
COc1ccccc1Nc1nn2c(=O)c3ccc(C(=O)NC4CCCCC4)cc3nc2s1	x	-13%	x	-1%	2%	i
CCOC(=O)N1C(=O)[C@@](c2ccc(Cl)cc2)(C(C)C)N1C(=O)OCC	u	u	u	16µM*	u	x
O=[N+]([O-])c1ccc(Cl)c(/C=N/n2c(C3CCCCC3)n[nH]c2=S)c1	-5%	-21%	-34%	0%	u	i
Cc1ccc(N=Cc2cccc(O)c2O)c(C)c1	u	x	10µM*	-61%	u	x
COc1cc(=O)n2c(c1C(=O)N(C)Cc1nonc1C)CCN(Cc1cc(C)c(C)cc1C)CC2	x	x	x	x	x	i
CCC[C@H](NC(=O)C(C#N)=Cc1cccc(Br)n1)c1ccccc1	x	11µM*	x	x	x	x
Cc1cc(OC2CCCCC2)nc(NCc2ccccc2)n1	2%	-6%	-39%	19%	4%	i
O=C(CN1CCN(c2ncc(C(F)(F)F)cc2Cl)CC1)N1CCN(c2ncc(C(F)(F)F)cc2Cl)CC1	-11%	-28%	-1%	-18%	-19%	u
COC(=O)C(NC(=O)CC(C)C)(Nc1nc2c(s1)CCCC2)C(F)(F)F (stereo not given)	x	10%	x	-22%	-7%	i
Cc1cc2nc(-c3ccc(OCc4ccccc4)cc3)cc(C(F)(F)F)n2n1	x	12%	x	-42%	1%	i
c1ccc(Nc2nc(N3CCOCC3)nc(N3CCOCC3)n2)cc1	-6%	-10%	-4%	-25%	62%	i
C/C(=N\Nc1nc2ccccc2[nH]1)c1ccc2c(c1)OCO2	11µM*	u	3.2µM*	-28%	u	i
CCc1ccccc1N1C(=O)CC(Sc2nccc(C)n2)C1=O (stereo not given)	u	x	u	-9%	-4%	i
COc1ccc(OCC(=O)NC(=S)NNC(=O)COc2ccc(Br)cc2Cl)cc1	3%[10 µM]	-3%	10µM*	-24%	0%	i
Cn1cc(-c2nnnn2-c2cccc(C(F)(F)F)c2)c(C(F)(F)F)n1	-4%[0.365 µM]	-5%	10µM*	-13%	-6%	i
COc1ccccc1NS(=O)(=O)c1cccc(NC(=O)Nc2cccc(Cl)c2)c1	u	0%	u	14µM*	u	x
CN1CCN(c2ncc3nc(-c4cccs4)c(=O)n(CCC#N)c3n2)CC1	6.3µM*	x	0.71µM*	x	x	x
